Test results reported in ChEMBL document CHEMBL1157539, “Thousands of chemical starting points for antimalarial lead identification” (Nature, 2010).
Where “and” joins values, the source holds several entries; their conditions need not be identical. Identical values can stand only once.

Assays:
Type in all cases: functional
Plasmodium falciparum [1] = test: GSK_TCMDC: Inhibition of Plasmodium falciparum 3D7 in whole red blood cells, using parasite LDH activity as an index of growth. Test compounds present at 2uM
Plasmodium falciparum [2] = test: GSK_TCMDC: Inhibition of Plasmodium falciparum Dd2 in whole red blood cells, using parasite LDH activity as an index of growth. Test compounds present at 2uM
HepG2 = test: GSK_TCMDC: Percent inhibition of human HepG2 cell line. Test compounds present at 10uM.

Row | SMILES | Inhibition (Plasmodium falciparum [1]) | Inhibition (Plasmodium falciparum [2]) | Inhibition (HepG2)
1 | C=C[C@H]1CN2CC[C@H]1C[C@@H]2[C@@H](O)c1ccnc2ccccc12 [CINCHONINE] | 100% | 2% | 0%
2 | CS(=O)(=O)Nc1ccc2[nH]cc(C3CCN(CC4CCC(NC(=O)/C=C/c5ccccc5Cl)CC4)CC3)c2c1 (centres undefined) | 96% | 7% | 12%
3 | Br.CC(Cc1ccc(SC(C)(C)C)cc1)NCC(O)c1cccc(Cl)c1 (centres undefined) | 99% | 99% | 14%
4 | CN(c1cc(NC(=O)c2ccccc2)ccn1)C1CCN(Cc2cccc(F)c2)CC1.O=C(O)C(F)(F)F | 92% | 94% | 0%
5 | Cc1cc(N)nc2ccc(CNCCc3ccccc3Br)cc12.Cl | 100% | 77% | 28%
6 | CC[C@H]1CN2CC[C@H]1C[C@H]2[C@H](O)c1cc(N2CCC3CCCCC3C2)nc2ccc(OC)cc12 (some centres undefined) | 100% | 99% | 50%
7 | CC[C@@]1(O)C(=O)OCc2c1cc1n(c2=O)Cc2c-1nc1cc3c(cc1c2CN1CCOCC1)OCO3.O=C(O)C(F)(F)F | 89% | 80% | 81%
8 | N#Cc1ccc(N(CCCO)Cc2ccccc2C(F)(F)F)cc1C(F)(F)F | 91% | 23% | 7%
9 | CC(Cc1ccc(-c2nc3ccccc3[nH]2)cc1)NCC(O)c1cccc(C(F)(F)F)c1 (centres undefined) | 97% | 90% | 33%
10 | CC(C)CNCc1cccc(-c2ccc(CN(C(=O)c3cccs3)C3CCN(Cc4ccccc4)CC3)cc2)c1.O=C(O)C(F)(F)F | 85% | 40% | 22%
11 | Cc1[nH]c2ccccc2c1C1CCN(CC2CCC(NC(=O)/C=C/c3ccc(Cl)c(Cl)c3)CC2)CC1 (centres undefined) | 100% | 93% | 15%
12 | COc1cc(CC(C)NCC(O)c2cccc(C(F)(F)F)c2)ccc1OCc1ccccc1 (centres undefined) | 93% | 71% | 2%
13 | CS(=O)(=O)Nc1ccc2[nH]cc(C3CC4CCC(C3)N4CC3CCC(NC(=O)/C=C/c4ccc(Cl)c(Cl)c4)CC3)c2c1 (centres undefined) | 100% | 50% | 3%
14 | Cc1cccc(C(=O)Nc2ccnc(N(C)C3CCN(CC(C)C)CC3)c2)c1.O=C(O)C(F)(F)F | 95% | 6% | 10%
15 | O=C(C=C1c2ccccc2-c2ccccc21)NC1CCC(CN2CCC(c3c[nH]c4ccccc34)CC2)CC1 (centres undefined) | 99% and 100% | 64% and 67% | 21% and 54%
16 | CCCN(CCC)CCOC(=O)C(OCC)(c1ccccc1)c1ccccc1 | 97% | 0% | 0%
17 | Cl.N[C@@H](CCN1CCC(c2cccc(O)c2)CC1)Cc1ccc(F)c(F)c1 | 92% | 0% | 25%
18 | CC(Cc1ccc(OCCCCOc2ccccc2)cc1)NCCCc1nc2ccccc2[nH]1 (centres undefined) | 97% | 67% | 99%
19 | CCc1ccc(CN2CCC(CN(C(=O)c3ccccc3)c3ccc(Cl)cc3)CC2)cc1 | 96% | 95% | 12%
20 | Cc1cccc(N2CCN(Cc3cc(Cl)ccc3O)CC2)c1C.O=C(O)C(=O)O | 96% | 96% | 0%

Row | SMILES | Inhibition (Plasmodium falciparum [1]) | Inhibition (Plasmodium falciparum [2]) | Inhibition (HepG2)
21 | CNC(=O)c1ccc2[nH]cc(C3CCN(CC4CCC(NC(=O)/C=C/c5ccc(Cl)c(Cl)c5)CC4)CC3)c2c1 (centres undefined) | 100% | 90% | 0%
22 | CCCc1ccc2c(c1O)CCC(N(CCC)CCC)C2.Cl (centres undefined) | 90% | 23% | 0%
23 | CC(Cc1ccc(Oc2ccccc2)cc1)NCC(O)c1cccc(C(F)(F)F)c1 (centres undefined) | 98% | 99% | 16%
24 | CN(C)CCCOc1ccc(CN2CCC(c3c[nH]c4ccc(NCC5CCCCC5)cc34)CC2)cc1.O=C(O)C(F)(F)F | 99% | 99% | 58%
25 | Cc1ccc(C(=O)Nc2ccnc(N(C)C3CCN(Cc4cccc(O)c4)CC3)c2)cn1.O=C(O)C(F)(F)F | 90% | 1% | 0%
26 | CC(=O)Nc1ccc(CN2CCC(N(C)c3cc(NC(=O)c4cccs4)ccn3)CC2)cc1.O=C(O)C(F)(F)F | 100% | 43% | 0%
27 | CC[C@H]1CN2CC[C@H]1C[C@H]2[C@H](O)c1cc(Cl)nc2ccc(OC)cc12 | 100% | 92% | 0%
28 | Cl.O=C(c1cc(C(F)(F)F)cc(C(F)(F)F)c1)N1CCC(CCN2CCC3(CC2)C(=O)NCN3c2ccccc2)CC1Cc1ccc(Cl)c(Cl)c1 (centres undefined) | 100% | 77% | 19%
29 | O=C(/C=C/c1cc([N+](=O)[O-])ccc1Cl)NC1CCC(CN2CCC(c3c[nH]c4ccccc34)CC2)CC1 (centres undefined) | 100% | 94% | 21%
30 | CC[C@H]1CN2CC[C@@H]1C[C@H]2[C@H](O)c1cc(N2CCC(c3ccccc3)CC2)nc2ccc(OC)cc12 | 99% | 98% | 45%
31 | CC[C@H]1CN2CC[C@@H]1C[C@H]2[C@H](O)c1ccnc2ccc(Cl)cc12.Cl | 100% | 98% | 0%
32 | COC(=O)c1ccc(CC(C)NCC(O)c2ccc(F)c(Cl)c2)cc1.Cl (centres undefined) | 98% | 78% | 0%
33 | COC(=O)c1ccc(CC(C)NCC(O)c2cccc(C(F)(F)F)c2)c(OC)c1 (centres undefined) | 100% | 98% | 5%
34 | O=C(/C=C/c1ccc(Cl)c(Cl)c1)NC1CCC(CN2CCC(c3c[nH]c4ccccc34)CC2)CC1 (centres undefined) | 100% | 85% | 27%
35 | O=C(/C=C/c1ccc(Cl)c(Cl)c1)N1CCC(CN2CCC(c3c[nH]c4ccc(O)cc34)CC2)CC1 | 100% | 100% | 44%
36 | O=C(NC1CCC(CN2CCC(c3c[nH]c4ccccc34)CC2)CC1)C1(O)c2ccccc2-c2ccccc21 (centres undefined) | 85% | 46% | 22%
37 | COC(=O)/C=C/C(=O)N[C@@H]1CC[C@@]2(O)[C@H]3Cc4ccc(O)c5c4[C@@]2(CCN3CC2CC2)[C@H]1O5.Cl | 95% | 66% | 9%
38 | COc1cccc(CCNC(C)Cc2ccc(OCCCCOc3ccccc3)cc2)c1 (centres undefined) | 97% | 90% | 100%
39 | COc1ccc(CC(C)NCC(O)c2cccc(Br)c2)cc1 (centres undefined) | 99% | 93% | 10%
40 | Cc1[nH]c2cc(F)ccc2c1C1=CCN(CCCCC2(C)C(=O)Nc3c(F)cccc32)CC1 (centres undefined) | 96% | 89% | 15%

Row | SMILES | Inhibition (Plasmodium falciparum [1]) | Inhibition (Plasmodium falciparum [2]) | Inhibition (HepG2)
41 | CCOC(C(=O)OCC1CCCN1C(C)C)(c1ccccc1)c1ccccc1 (centres undefined) | 98% | 2% | 0%
42 | CCCCCCCN1C2CCC1CC(CCOc1ccnc3ccc(OC)cc13)C2 (centres undefined) | 98% | 88% | 23%
43 | O=C(Cc1cc(=O)oc2cc(O)ccc12)NC1CCC(CN2CCC(c3c[nH]c4ccccc34)CC2)CC1 (centres undefined) | 96% | 0% | 5%
44 | COc1cc(C=CC(=O)N2CCC(CN3CCC(c4c[nH]c5ccccc45)CC3)CC2)cc(OC)c1 | 95% | 8% | 19%
45 | Cc1ccc(CC(C)NCC(O)c2cccc([N+](=O)[O-])c2)cc1 (centres undefined) | 97% | 85% | 0%
46 | CCCCCCCc1cc(O)c2c3c(c(=O)oc2c1)CN(C)CC3 | 97% | 100% | 0%
47 | COc1ccc(CN(C2CC2)C(C)C(=O)c2[nH]c(C)c(C(C)=O)c2C)cc1 (centres undefined) | 98% | 64% | 40%
48 | COC(=O)c1ccc(CC(C)NCC(O)c2cccc(Oc3cccc(C(F)(F)F)c3)c2)cc1.Cl (centres undefined) | 91% | 73% | 19%
49 | CC(C)CNCc1ccc(-c2cccc(CN(C(=O)Nc3ccccc3)C3CCN(Cc4ccccc4)CC3)c2)cc1.O=C(O)C(F)(F)F | 100% | 95% | 48%
50 | Cc1ccc2[nH]cc(C3CCN(CC4CCC(NC(=O)/C=C/c5ccc(Cl)c(Cl)c5)CC4)CC3)c2c1 (centres undefined) | 100% and 94% | 86% and 46% | 37% and 29%
51 | CN(CC(=O)N1CCN(S(=O)(=O)c2cccc(Cl)c2)CC1CN1CCCC1)c1ccc(Cl)c(Cl)c1 (centres undefined) | 89% | 32% | 32%
52 | Oc1ccc(CN2CCN(CCOC(c3ccccc3)c3ccc(Cl)cc3)CC2)cc1Cl (centres undefined) | 98% | 97% | 11%
53 | CN1C(=O)OC[C@@H]1Cc1ccc2[nH]cc(C3=CCN(Cc4ccccc4)CC3)c2c1 | 86% | 66% | 4%
54 | Br.COC(=O)c1ccc(CC(C)NCC(O)c2cccc(SC(F)(F)F)c2)cc1 (centres undefined) | 96% | 72% | 7%
55 | N#Cc1c(Cl)cccc1Oc1ccc(S(=O)(=O)NC2CCC(CN3CCC(c4c[nH]c5ccccc45)CC3)CC2)cc1 (centres undefined) | 85% and 100% | 36% and 16% | 31% and 29%
56 | CS(=O)(=O)Nc1ccc2c(C3CCN(CC4CCN(C(=O)/C=C/c5ccc(Cl)c(Cl)c5)CC4)CC3)c[nH]c2c1 | 99% | 70% | 28%
57 | Cc1cc(CN2CCN(CCOC(c3ccccc3)c3ccccc3)CC2)ccc1O | 97% | 96% | 9%
58 | O=[N+]([O-])c1ccc(Oc2c(Cl)cc(S(=O)(=O)N3CCC(CN4CCC(c5c[nH]c6ccccc56)CC4)CC3)cc2Cl)c(Cl)c1 | 100% | 83% | 43%
